# Inconclusive results are not listed. A number with no mark means an inactive call. Active and inactive are the calls of the source. The call rests on the fitted dose curve; in most records, active means well fitted curve in the direction sought with a large enough effect; inconclusive means small, poorly fitted or top-dose-only effect, or another doubt; inactive means no such curve, though single readings can be large or run the other way.
# Test system: NanoLuc luciferase (engineered Oplophorus gracilirostris luciferase)
# Assay: Confirmatory Nanoluciferase (NLuc) qHTS assay for identification of artifact compounds. On activity change, negative = inhibition: % of control where 0% means no effect.
# Conditions: secreted NLuc in S16 cell medium, luminescence, 5 min; series mostly up to 39 µM; activity change, negative = inhibition: at the top concentration
# Method in brief: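 Conditioned medium from NLuc-expressing S16 cells (diluted 1:55) was incubated with compounds for 15 min at room temperature. Nano-Glo substrate (1:100) was then added, and luminescence was read after 5 min.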
# Potency means the concentration at half of the fitted maximal effect.
Structure (SMILES),"activity change, negative = inhibition",Potency
Cc1ccc(NC(=O)c2ncn(-c3ccccc3)n2)c(Cl)c1,-6.83%,
O=C(Nc1ccccn1)c1sc2ccc([N+](=O)[O-])cc2c1Cl,-4.05%,
COC(=O)CCC(C)C1CCC2C3CC[C@H]4CC(O)CC[C@@]4(C)C3CC(O)[C@]12C (stereo partly specified),-8.16%,
Oc1ccc(-c2csc(-c3ccc(F)cc3)n2)c(O)c1,-9.63%,
CCCN(CCC)CCNC(=O)CN1C(=O)COc2ccc(S(=O)(=O)N3CCC(C)CC3)cc21,-0.175%,
Cc1cccn2c(=O)c3cc(C(=O)NCc4ccccc4)c(=N)n(CCOCCO)c3nc12,-20%,
CCSc1ncc(Cl)c(C(=O)Nc2c(C(=O)Nc3cccc(C)c3)oc3ccccc23)n1,-9.49%,
CC1(C)OC2CC(=O)OCC23C1CC(=O)C1(C)C3CC[C@@]2(C)[C@H](c3ccoc3)OC(=O)C3OC312 (stereo partly specified),0.365%,
CSc1ccc2nc(Nc3nnc(-c4cccs4)o3)sc2c1,-6.97%,
Cc1oc(-c2cccc(Br)c2)nc1CSc1nc2ncccc2[nH]1,,8.64 µM (active)
CO[C@H]1C[C@H](O[C@H]2[C@H](C)[C@@H](O[C@@H]3O[C@H](C)C[C@H](N(C)C)[C@H]3O)[C@@H](C)C[C@]3(CO3)C(=O)[C@H](C)[C@@H](O)[C@@H](C)[C@@H](C)OC(=O)[C@@H]2C)O[C@@H](C)[C@@H]1O,10.5% [at 19.8 µM],
